Laboratory results as given in PubChem BioAssay AID540317 (National Center for Advancing Translational Sciences (NCATS), 2011).
In all, about 390,000 compounds went through this assay and about 2,200 (0.56%) were called active. A call without a number means that no potency is given here. Inconclusive results (about 3%) are left out. Calls follow the shape of the dose curve; as a rule, active = well fitted inhibition curve with a large enough effect; inconclusive = small, poorly fitted or top-dose-only effect; inactive = no such curve, though single readings can be large or run the other way. The full list was thinned out, with actives kept by preference.

Molecular target: Chromobox protein homolog 1 (Homo sapiens) (UniProt P83916)
Assay: HTS for Inhibitors of HP1-beta Chromodomain Interactions with Methylated Histone Tails; also: nearly all actives have a fitted effect of over 70% in size
Settings: AlphaScreen HP1-beta / biotin-H3K9me3 peptide binding; series mostly up to 114 µM
How it was run: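 Compound inhibition of the preformed complex between 50 nM HP1-beta and 50 nM biotinylated H3K9me3 peptide was read by AlphaScreen. Buffer was PBS pH 7.4 with 0.01% Tween-20. Incubations ran 30 min at room temperature, with 10 ug/mL donor/acceptor beads.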
Potency is read from the fitted curve at half-maximal effect.

Sequence of Chromobox protein homolog 1 (Homo sapiens) (P83916 whole entry, looked up): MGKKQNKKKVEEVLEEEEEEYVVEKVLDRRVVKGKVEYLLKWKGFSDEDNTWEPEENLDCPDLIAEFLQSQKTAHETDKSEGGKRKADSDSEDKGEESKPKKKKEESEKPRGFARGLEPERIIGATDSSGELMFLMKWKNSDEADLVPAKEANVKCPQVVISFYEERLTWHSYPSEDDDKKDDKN

Compound | Potency
Cc1ccc(CNS(=O)(=O)c2ccc(-c3cc(C(F)(F)F)on3)s2)cc1 | inactive
COc1ccc(CCN2C(=O)N(c3cccc(OC)c3)C(=O)C2CC(=O)Nc2ccccc2)cc1 (stereo not given) | inactive
Cc1ccc(Cl)cc1NC(=O)NC1COc2ccccc2C1 (stereo not given) | inactive
COc1ccc(-c2nc(=N)sn2-c2ccccc2)cc1 | 14.1 µM (active)
CCN(CC)S(=O)(=O)c1cccc(-c2n[nH]c(=S)n2/N=C/c2ccc(C(=O)OC)cc2)c1 | 50.1 µM (active)
Cc1ccc(Cl)cc1NC(=O)CN1CCN(S(=O)(=O)N2CCOCC2)CC1 | inactive
O=C(NCc1ccccc1)c1cccc(NC(=O)N2CCSc3ncccc32)c1 | inactive
Cc1nc(SCC(=O)N2CCN(c3ccccc3)CC2)[nH]c(=O)c1C | inactive
CCCSc1ncc(Cl)c(C(=O)Nc2c(C(=O)Nc3ccccc3)oc3ccccc23)n1 | inactive
Cc1cccc(C)c1NC(=O)CNC(=O)C1CCCC1 | inactive
Cc1cc(=O)n(C)c(=O)n1CCCNc1ccccc1 | 56.2 µM (active)
COc1cc(/C=C2/SC(=S)N(Cc3ccccc3)C2=O)cc(OC)c1O | 20 µM (active)
CC(=O)Oc1ccc(OC(C)=O)c2c1C1C=CC2CC1 | 89.1 µM (active)
CC(=O)N1CCCc2cc(S(=O)(=O)Nc3ccc(Cl)cc3F)ccc21 | inactive
Cc1ccc(Cn2cc(CCC(=O)NCc3ccc(OC(C)C)cc3)c3ccccc32)cc1 | inactive
CCc1ccc(OCCCn2c(CCCNC(=O)C3CCCCC3)nc3ccccc32)cc1 | inactive
CCC(Sc1nnc(-c2ccc(OC)cc2)c(-c2ccc(OC)cc2)n1)C(=O)NC1CCCCC1 (stereo not given) | inactive
CC(=O)Nc1ccc(S(=O)(=O)N2CCCC2C(=O)O)cc1 (stereo not given) | inactive
Cc1ccccc1C(=O)N(Cc1ccc(N(C)C)cc1)CC1CCCO1 (stereo not given) | inactive
COc1ccc(CCNC(=O)c2ccc3c(c2)sc2nc(-c4ccc(C)cc4)cn23)cc1OC | inactive
CCN(Cc1ccccc1)S(=O)(=O)c1ccc2c(c1)CCCN2C(C)=O | inactive
Cc1cc(C)cc(NC(=O)CSc2nc3nccnc3c(=O)n2CCc2c[nH]c3ccccc23)c1 | inactive
O=C1CSC(=S)N1/N=C/c1ccc(O)c([N+](=O)[O-])c1 | 39.8 µM (active)
CCOC(=O)c1c(NC(=O)c2cc(-c3ccc(Cl)cc3)on2)sc2c1CCCC2 | inactive
Cc1cc(C)cc(NS(=O)(=O)c2ccc3[nH]cc(C(=O)N4CCCCC4)c(=O)c3c2)c1 | inactive

Compound | Potency
CCCCNC(=O)Cn1c(SCc2cccc(Cl)c2)nc2ccncc21 | inactive
Cc1ccc(Cl)cc1N(C)C(=O)Cn1nc(Cc2cccnc2)c2ccccc2c1=O | inactive
O=[N+]([O-])c1ccc(Oc2ccc(F)cc2Br)c2ccncc12 | 50.1 µM (active)
COc1ccc(C(=O)COC(=O)CCCC(=O)Nc2cc(C(F)(F)F)ccc2Cl)cc1 | inactive
CCCNC(=O)C1CCC(Cn2c(=O)c3sccc3n(Cc3ccccc3F)c2=O)CC1 (stereo not given) | inactive
Oc1ccc(Cl)cc1C1C=C(c2ccc3c(c2)OCO3)NC(c2c(F)cccc2Cl)N1 (stereo not given) | inactive
Clc1cccc(-n2ncc3c(NCCc4ccccc4)ncnc32)c1 | inactive
C=CC(=O)Nc1ccc(Nc2ccnc(Nc3ccc(N4CCN(C)CC4)cc3)n2)cc1 | 44.7 µM (active)
COc1ccc(NC(=O)CSc2nccn2Cc2ccc3c(c2)OCO3)cc1 | inactive
COc1ccc(/C=C/C(=O)c2cc(Br)ccc(=O)c2O)cc1 | 50.1 µM (active)
Nc1ccccc1SC(C[N+](=O)[O-])c1ccccc1 (stereo not given) | 15.8 µM (active)
Cc1ccccc1Nc1c(-c2ccccc2)nc2ncccn12 | inactive
COc1ccc(-c2onc(C)c2C)cc1S(=O)(=O)NCCc1ccccc1 | inactive
COc1cc(NC(=O)c2nn(-c3ccc(C)cc3)c(=O)c3c2c2ccccc2n3C)cc(OC)c1OC | inactive
CCCOC(=O)c1c(NC(=O)c2cc3nc(-c4ccc(OC)cc4)cc(C(F)(F)F)n3n2)sc2c1CCCC2 | inactive
Cc1ccc(NC(=O)C(=O)NCC(c2cccnc2)N2CCOCC2)cc1 (stereo not given) | inactive
Cc1csc2nc(COC(=O)c3ccccc3NC(=O)c3ccccc3Cl)cc(=O)n12 | inactive
CCOC(=O)N1CCc2c(sc3c2c(=O)n(-c2ccc(CC)cc2)c(=O)n3C)C1 | inactive
Cc1c(NC(=O)CCC2CCCCC2)cc(C(=O)N2CCOCC2)cc1[N+](=O)[O-] | inactive
Cc1cc(N=Nc2ccc3ccccc3c2)ccc1O | 50.1 µM (active)
CC1=C(c2ccc(C)c(C)c2)S(=O)(=O)NC1=NCc1ccccc1Cl | inactive
Cc1ccc(NC2=NC(c3ccccc3)n3c(nc(C)cc3=O)N2)cc1 (stereo not given) | inactive
COc1ccccc1CNC(=O)C(=O)NCC(c1cccs1)S(=O)(=O)c1cccs1 (stereo not given) | inactive
CCOC(=O)c1c(NC(C)=O)c2c3c(sc2n1Cc1c(C)cc(C)cc1C)CCCC3 | inactive
COc1ccc(CCNS(=O)(=O)c2cc(-c3cc(C)no3)ccc2C)cc1OC | inactive

Compound | Potency
Cc1ccc(CCNC(=O)c2nnc(Cc3cccc(F)c3)o2)cc1 | inactive
COc1ccc(-c2nnc(SCC(=O)Nc3ccc(C(C)C)cc3)nc2-c2ccc(OC)c(OC)c2)cc1OC | inactive
O=C(O)C1CCN(c2ccc([N+](=O)[O-])cc2[N+](=O)[O-])CC1 | inactive
COc1ccc(C2Nc3ccc(NC(=O)COC(C)=O)cc3C(=O)N2Cc2ccccc2)cc1COc1ccc(NC(C)=O)cc1 (stereo not given) | inactive
COc1cc(/C=N/Nc2ccc(C)cc2)cc(Br)c1O | 79.4 µM (active)
Clc1ccccc1CSc1nnc(-c2ccco2)c(-c2ccco2)n1 | 20 µM (active)
COc1ccc(Cl)cc1NC(=O)CSc1nc(-c2cccs2)cc(C(F)(F)F)n1 | inactive
Cc1c(S(=O)(=O)NCc2ccccc2)c(=O)n(C)c(=O)n1C | inactive
Cc1ccccc1Nc1c([N+](=O)[O-])ccc2nonc12 | inactive
CCOc1ccc(NC(=O)c2cc(S(=O)(=O)N3CCCC3)c[nH]2)cc1 | inactive
O=C1C2C(c3ccccc3)CC=CC2C(c2ccoc2)N1Cc1ccccc1 (stereo not given) | inactive
Cc1cc(NC(=O)CSc2ncc(C(=O)Nc3ccc(Cl)cc3)c(=O)n2C)no1 | inactive
COc1ccc(Cn2c(=O)[nH]c3cc(C(=O)N4CCN(C(=O)c5ccco5)CC4)ccc3c2=O)cc1 | inactive
c1ccc(Cn2nnc3c(N4CCCCC4)ncnc32)cc1 | inactive
Cc1ccc(Nc2cc(C)nc3c(C)ccc([N+](=O)[O-])c23)cc1 | 22.4 µM (active)
COc1ccc(CCn2c3c(c(=O)[nH]c2=S)CN(C(C)C)CN3)cc1OC | inactive
CCN(CC)S(=O)(=O)c1ccc2c(c1)N(CC(=O)NCC(C)c1ccccc1)C(=O)CO2 (stereo not given) | inactive
COC(=O)c1ccc(/C=N/N2C(C)CCCC2C)cc1 (stereo not given) | inactive
CCc1ccc(NC(=O)CCCc2nnc3n(CCCOC)c(=O)c4sccc4n23)cc1 | inactive
Cc1ccc(C(=O)NCCSc2c(C)[nH]c3ccccc23)cc1C | inactive
COc1ccc(N2CCN(C(=O)c3cccs3)CC2)cc1 | inactive
COc1ccc(OCc2n[nH]c(=S)n2N)cc1 | 10 µM (active)
Cc1cccc(N2CCN(C(=O)c3ccccc3NC(=O)C3CCCCC3C(=O)O)CC2)c1 (stereo not given) | inactive
COC(=O)c1ccccc1NC(=O)Cn1c(=O)n(-c2cccc(C(F)(F)F)c2)c(=O)c2c(C)c(C)sc21 | inactive
FC(F)(F)c1cc(Nc2nc3ccccc3c3nncn23)ccc1Cl | inactive

Compound | Potency
CC(C)(C)C(=O)OCc1nc(-c2ccc(O)c(O)c2)cs1 | 70.8 µM (active)
O=C(CC1SC(N2CCOCC2)=NC1=O)Nc1ccccc1F (stereo not given) | inactive
CCOc1ccc(S(=O)(=O)c2cn(Cc3ccc(OC)cc3)c3ccc(F)cc3c2=O)cc1 | inactive
COc1ccc(NC(=O)CN(C)C(=O)c2ccc(NC3CC3)c([N+](=O)[O-])c2)cc1 | inactive
CCOC(=O)C1=C(CC)Nc2ccccc2N=C1N | inactive
N#C/C(=C\C1=C(N2CCOCC2)C(=C\c2ccccc2)/CC1)C(=O)Nc1ccccc1F | 7.08 µM (active)
Cc1ccc(C(=O)Nc2ccccc2F)cc1S(=O)(=O)N1CCOCC1 | inactive
COc1ccc(N(C)C(=O)C2CCN(S(=O)(=O)c3cc(Br)cc4c3N(C(C)=O)CC4)CC2)cc1 | inactive
CCOC(=O)c1cc2c(=O)n3ccccc3nc2n(CC2CCCO2)c1=NC(=O)c1ccccc1Br (stereo not given) | inactive
COc1ccc(-c2nc(SCC(=O)N3CCCCC3C)n[nH]2)cc1 (stereo not given) | inactive
OCCNc1ncnc2oc(-c3ccco3)c(-c3ccco3)c12 | inactive
CN(Cc1ccccc1)C(=O)c1cc2c(=O)n(C)c3ccccc3c2s1 | inactive
CCOC(=O)C1C(=O)C=C(c2ccc(OC)cc2)CC1c1ccco1 (stereo not given) | inactive
Nc1ccc2nc3c(=O)[nH]c(=S)[nH]c3nc2c1 | 2 µM (active)
COc1cccc(N2CCN(c3ccc4nnc(CCC(=O)N5CCN(C)CC5)n4n3)CC2)c1 | inactive
Cc1ccc(-c2nc(S(=O)(=O)c3ccc(C)cc3)c(N3CCCCCC3)o2)cc1 | inactive
Cc1ccc(OCC(=O)Oc2ccccc2[N+](=O)[O-])cc1 | inactive
O=C(NC(=O)c1ccccc1N1CCCCC1)Nc1ccc(Br)cc1 | inactive
COc1ccc(NC(=S)NCC2CCN(c3ccc(OC)cc3)C2)cc1 (stereo not given) | 25.1 µM (active)
Cc1ccc(Nc2nc3ccccc3nc2-n2nc(C)cc2C)c(Cl)c1 | inactive
Cc1ccc(C(=O)O)cc1-c1ccc(/C=C2\SC(=O)N(CC(=O)Nc3ccc4c(c3)OCO4)C2=O)o1 | 79.4 µM (active)
Cc1cc(NS(=O)(=O)c2ccc(NC(=O)c3ccccc3C)cc2)nc(C)n1 | inactive
CCOc1ccc(CNC(=O)Cn2cc3c(n2)-c2c(oc(C(=O)N4CCCC4)c2C)CC3)cc1 | inactive
CN(C)c1ccc(Nc2c3c4c(cccc4n(C)c2=O)C(=O)c2ccccc2-3)cc1 | 4.47 µM (active)
Cc1oc2ccc(O)c(CN3CCCCC3)c2c1C(=O)Nc1cccc(C(F)(F)F)c1 | inactive
